Bioassay records deposited in PubChem by several laboratories.
Compounds with a hit are over-represented: about 5.9% of the library has one in this group of screens.
PRMT1 FP inh: inhibitors of human PRMT1. Q99873. recombinant PRMT1, activity-based probe fluorescence polarization. inhibition, % at 2.79 µM. 370,000 tested, 1.3% active. AID 652257;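 active = inhibition above about 21% made by adding two undisclosed values, limit read from the data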
rCAG binder: binds r(CAG) RNA repeats | r(CAG) RNA repeat, TO-PRO-1 dye displacement fluorescence | inhibition, % at 3 µM | 370,000 tested, 1.3% active | AID 651821;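 active = inhibition above the plate cutoff, the mean of all test compounds on that plate plus 3 SD, cut at about 35% in these data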;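 also: 0% = DMSO alone and 100% = 100 µM mitoxantrone as full dye displacement; higher means more dye released from RNA so lower well fluorescence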
ABHD5 PLIN5 PPI: ABHD5-PLIN5 protein interaction inhibition. Q00G26+Q8WTS1. Split G. princeps luciferase complementation, luminescence, 4 h. inhibition, % at 4 µM. 360,000 tested, 0.78% active. AID 602281;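 active = inhibition above the mean inhibition across every tested compound plus 3 SD, cut at about 22% in these data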;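 also: 0% = DMSO only wells and the 100% control is not disclosed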
Target sequence (Q00G26 whole entry, looked up): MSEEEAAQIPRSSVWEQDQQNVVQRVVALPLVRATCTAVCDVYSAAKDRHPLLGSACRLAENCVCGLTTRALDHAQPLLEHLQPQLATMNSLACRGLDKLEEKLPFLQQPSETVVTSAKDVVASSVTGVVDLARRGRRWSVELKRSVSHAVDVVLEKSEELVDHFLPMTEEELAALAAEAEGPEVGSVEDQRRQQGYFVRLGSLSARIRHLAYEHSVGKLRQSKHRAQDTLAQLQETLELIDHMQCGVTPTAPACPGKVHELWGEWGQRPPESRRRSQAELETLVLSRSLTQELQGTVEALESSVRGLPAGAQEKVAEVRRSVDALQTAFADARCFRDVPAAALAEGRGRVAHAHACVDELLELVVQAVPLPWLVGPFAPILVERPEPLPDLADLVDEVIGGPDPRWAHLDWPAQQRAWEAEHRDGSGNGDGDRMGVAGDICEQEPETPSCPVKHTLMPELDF
Target sequence (Q8WTS1 whole entry, looked up): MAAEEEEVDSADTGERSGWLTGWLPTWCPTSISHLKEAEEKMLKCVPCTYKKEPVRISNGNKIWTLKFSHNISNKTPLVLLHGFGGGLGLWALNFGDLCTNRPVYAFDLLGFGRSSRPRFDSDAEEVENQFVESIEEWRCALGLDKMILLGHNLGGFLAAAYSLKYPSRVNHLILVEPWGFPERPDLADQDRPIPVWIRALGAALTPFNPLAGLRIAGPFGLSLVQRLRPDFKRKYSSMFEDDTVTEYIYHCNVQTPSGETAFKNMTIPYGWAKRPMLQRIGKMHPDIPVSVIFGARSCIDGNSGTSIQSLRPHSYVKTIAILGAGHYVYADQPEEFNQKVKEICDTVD
Rtt109 Vps75: inhibitors of Candida albicans Rtt109/Vps75 histone acetyltransferase; purified Rtt109/Vps75, ThioGlo CoA-SH fluorescence, 4 h; 330,000 tested, 0.16% active; AID 540336; inhibition, % at 34.9 µM; Q5AAJ8;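 active = inhibition of at least 50% in every replicate; inconclusive = best replicate reaches 50% inhibition but some replicates fall short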
ALR inh: human ALR oxidase inhibition via reduced H2O2; 290,000 tested, 3.8% active; purified ALR, DTT oxidation, H2O2 HRP-luminol luminescence; AID 485317; inhibition, % (no concentration beside the values); P55789;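 active = mean replicate inhibition above about 79%, with every replicate also reaching it, limit read from the data; inconclusive = only one of the two criteria met; inactive = mean below limit and not every replicate reaching it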
LANA-H2B inh: blocks KSHV LANA binding to histone H2A/H2B; cell-free LANA-H2A/H2B peptide, fluorescence polarization; 320,000 tested, 0.6% active; inhibition, % (concentration not given with the values); in the data active = inhibition mostly above about 10%, no sharp cut-off; inactive = mostly below about 6.7%
rCAG binder conf: r(CAG) RNA repeat binding, confirmation; shares compounds with rCAG binder; TO-PRO-1 dye displacement fluorescence; inhibition, % at 3 µM; 4,300 tested, 70% active;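 active = inhibition above a per-plate cutoff, the mean inhibition of sample wells plus 3 SD, cut at about 35% in these data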;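 also: loss of TO-PRO-1 fluorescence as compound displaces dye from 1x1 AA loop RNA; 0% = DMSO only wells and 100% = 100 µM mitoxantrone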
dCAG dye counter: counter-screen for rCAG RNA binders: DNA CAG dye complex inhibitors; 4,300 tested, 94% active; d(CAG) DNA oligo TO-PRO-1 dye displacement, fluorescence; shares compounds with rCAG binder; inhibition, % at 3 µM;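 active = inhibition above its plate's cutoff, the mean test-well inhibition plus 3 SD, cut at about 4.8% in these data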;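 also: 0% = DNA dye mix with DMSO and 100% = 100 µM mitoxantrone; hits displace the dye from DNA and so lower well fluorescence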
DNA CAG DR: disrupts DNA CAG TO-PRO-1 complex in dose response. shares compounds with rCAG binder. DNA CAG/GTC duplex TO-PRO-1 dye displacement fluorescence. IC50, µM. 250 tested, 20% active; in the data active = IC50 below about 10 µM
* hit, by the source's call; i = inactive; ? = inconclusive; . = no result shown.

SMILES	PRMT1 FP inh	rCAG binder	ABHD5 PLIN5 PPI	Rtt109 Vps75	ALR inh	LANA-H2B inh	rCAG binder conf	dCAG dye counter	others
O=C1N/C(=N\S(=O)(=O)c2ccccc2)S/C1=C\c1cc([N+](=O)[O-])ccc1O	8	67*	-1	11	22	2	52*	12*	DNA CAG DR=>30
CC(C)(C)NC(=O)NC(=O)CN1CCN(c2ccccc2)CC1	5	-11	-2	-2	35	-1	.	.
Cn1nnnc1Sc1ccc(C(=O)O)cc1[N+](=O)[O-]	5	2	9	-1	-7	4	.	.
COc1cc(OC)c(OC)cc1/C=C/C(=O)c1ccc(NS(=O)(=O)c2ccc(C)cc2)cc1	-6	46*	13	1	-19	0	39*	16*
O=C(O)CCCNc1cc(N2CCN(C(=O)c3ccco3)CC2)c2noc3c2c1C(=O)c1ccccc1-3	19	27	11	27	19	14	.	.
Cc1ccc2nc(N3C(=O)C(O)=C(C(=O)c4ccco4)C3c3ccc(O)cc3)sc2c1 (stereo not drawn)	21*	67*	-13	21	.	8	50*	16*
Cn1nccc1C(=O)NC1CCCc2c1cnn2-c1ccc(C(C)(C)C)cc1 (stereo not drawn)	-1	-11	-6	17	-8	3	.	.
CCCCOc1ccc(NC(=O)Nc2nnc(C)s2)cc1	3	37*	4	2	-5	-3	10	8.2*
S=c1[nH]nc(-c2cc(-c3ccccc3)n[nH]2)n1/N=C/c1cccc(Cl)c1	8	35*	-5	35	1	2	70*	32*	DNA CAG DR=i
CC(=O)c1cccc(NC(=O)C(OC(=O)c2ccccc2NS(=O)(=O)c2cccs2)c2ccccc2)c1 (stereo not drawn)	1	43*	4	3	-22	1	36*	17*
Cc1cc(N2C(=O)C(O)=C(C(=O)c3ccco3)C2c2cccc(Oc3ccccc3)c2)no1 (stereo not drawn)	2	58*	-7	26	94*	-3	59*	21*
COC12CC(=O)C(C(C)=O)=C(O)C1(C)c1c(O)c(C)c(O)c(C(C)=O)c1O2 (stereo not drawn)	2	55*	-3	.	.	.	67*	30*
Cc1noc(NS(=O)(=O)c2ccc(NC(=O)CCC3CCCCC3)cc2)c1C	-1	45*	2	0	3	-1	46*	8.6*	DNA CAG DR=>30
CC(COc1cccc([N+](=O)[O-])c1)CN1CCC(C(O)(c2ccccc2)c2ccccc2)CC1 (stereo not drawn)	3	4	.	.	.	.	.	.
Cc1c(COc2ccc3ccccc3c2)nnn1CC(=O)NS(=O)(=O)c1ccccc1C(F)(F)F	-5	70*	3	.	.	.	64*	26*
NS(=O)(=O)c1ccc(Nc2nc(-c3cccc([N+](=O)[O-])c3)cs2)cc1	6	36*	5	6	0	-1	23	17*
Cc1ccc(/C=C/C(=O)NC(=S)Nc2ccc(S(=O)(=O)Nc3cc(C)on3)cc2)cc1	-5	80*	-12	9	20	-5	77*	46*
COc1cccc(-c2nc(CS(=O)CC(=O)NCCc3ccc(C)cc3)c(C)o2)c1 (stereo not drawn)	12	-5	4	2	14	0	.	.
CCCc1cc(=O)[nH]c(SCC(=O)Nc2ccc(C)c(S(=O)(=O)N3CCCCC3)c2)n1	3	42*	-8	3	-3	0	37*	10*
COc1cccc(NC(=O)Nc2cccs2)c1	-2	4	1	-5	29	0	.	.
CCCc1cc(=O)[nH]c(Nc2ccc(Cl)cc2)n1	-3	41*	-9	-5	-6	0	9	10*
COc1cccc(-c2nc(CSCC(=O)N3CCc4ccccc43)c(C)o2)c1	-1	4	-2	.	44	-3	.	.
CN(CCc1ccccc1)c1cc2c(c3c1ccn3C)C1CCC2C1 (stereo not drawn)	-1	2	-31	.	.	.	.	.
N#Cc1c(-c2ccc(Cl)cc2)cc(-c2ccccc2)nc1SCC(=O)O	-1	76*	4	-4	42	0	84*	53*
COCCNC(=S)Nc1ccc(N2CCOCC2)c(S(=O)(=O)Nc2ccc(Cl)cc2)c1	10	7	-4	.	.	.	.	.
SMILES	PRMT1 FP inh	rCAG binder	ABHD5 PLIN5 PPI	Rtt109 Vps75	ALR inh	LANA-H2B inh	rCAG binder conf	dCAG dye counter	others
CCc1nnc(NS(=O)(=O)c2ccc(NC(=O)c3cc(Cl)ccc3[N+](=O)[O-])cc2)s1	-5	45*	-2	4	34	-3	25	5.9*
CN(C)c1ccc(/C=C/C(=O)c2cccc(Br)c2)cc1	0	-14	8	-12	4	-24	.	.
Nc1c(Br)cc(Br)c2c1C(=O)c1c(cccc1S(=O)(=O)O)C2=O	6	43*	3	4	.	.	48*	13*
CC(C)n1nnnc1C1c2ccccc2C(=O)N1CCOc1ccccc1 (stereo not drawn)	-3	1	-1	.	.	.	.	.
CC(=O)Nc1cc(-c2cccc(F)c2)cn2c(-c3ccccc3)cnc12	2	7	1	.	.	.	.	.
CCSc1ccc(-c2ccco2)nn1	3	2	8	3	9	-2	.	.
Cc1cc(C)cc(N(CCC#N)C(=O)CSC2=Nc3ccccc3C3CC=NN23)c1 (stereo not drawn)	5	-3	-2	13	-7	5	.	.
CCOC(=O)c1c(C)oc2c1C(=O)c1ccccc1C2=O	-1	1	-12	6	-28	2	.	.
CC(C)CCN1C(=O)c2ccc(C(=O)Nc3ccc(Br)cc3C(=O)O)cc2C1=O	1	63*	0	1	60	-2	79*	73*
COc1ccc(S(=O)(=O)N2C[C@@H](O)COC[C@@H]3O[C@H](CC(=O)NCCCN4CCOCC4)CC[C@H]32)cc1	1	0	4	.	.	.	.	.
Cc1ccc(S(=O)(=O)Nc2nc(C)c(C(=O)Nc3ccccc3)s2)cc1	-2	36*	0	5	-8	0	19	2
CCC(=O)N1CCc2cc(OC)c(OC)cc2C1COc1ccc(F)cc1 (stereo not drawn)	0	-4	-4	-10	.	-1	.	.
